# From paper PMC4336329 (PLoS ONE, 2015)
# In all, about 310,000 compounds went through this assay and about 2,200 (0.71%) showed an effect of 50% or more. The effect is printed as a negative number. Shown is part of a subset that was picked to be rich in strong results.
# Target: human ether-à-go-go-related gene (hERG) potassium channel (human, UniProt Q12809)
# Assay: primary screen, population patch clamp on CHO cells stably expressing hERG; higher = less effect of the substance
# Chain of human ether-à-go-go-related gene (hERG) potassium channel (Q12809 whole entry, looked up): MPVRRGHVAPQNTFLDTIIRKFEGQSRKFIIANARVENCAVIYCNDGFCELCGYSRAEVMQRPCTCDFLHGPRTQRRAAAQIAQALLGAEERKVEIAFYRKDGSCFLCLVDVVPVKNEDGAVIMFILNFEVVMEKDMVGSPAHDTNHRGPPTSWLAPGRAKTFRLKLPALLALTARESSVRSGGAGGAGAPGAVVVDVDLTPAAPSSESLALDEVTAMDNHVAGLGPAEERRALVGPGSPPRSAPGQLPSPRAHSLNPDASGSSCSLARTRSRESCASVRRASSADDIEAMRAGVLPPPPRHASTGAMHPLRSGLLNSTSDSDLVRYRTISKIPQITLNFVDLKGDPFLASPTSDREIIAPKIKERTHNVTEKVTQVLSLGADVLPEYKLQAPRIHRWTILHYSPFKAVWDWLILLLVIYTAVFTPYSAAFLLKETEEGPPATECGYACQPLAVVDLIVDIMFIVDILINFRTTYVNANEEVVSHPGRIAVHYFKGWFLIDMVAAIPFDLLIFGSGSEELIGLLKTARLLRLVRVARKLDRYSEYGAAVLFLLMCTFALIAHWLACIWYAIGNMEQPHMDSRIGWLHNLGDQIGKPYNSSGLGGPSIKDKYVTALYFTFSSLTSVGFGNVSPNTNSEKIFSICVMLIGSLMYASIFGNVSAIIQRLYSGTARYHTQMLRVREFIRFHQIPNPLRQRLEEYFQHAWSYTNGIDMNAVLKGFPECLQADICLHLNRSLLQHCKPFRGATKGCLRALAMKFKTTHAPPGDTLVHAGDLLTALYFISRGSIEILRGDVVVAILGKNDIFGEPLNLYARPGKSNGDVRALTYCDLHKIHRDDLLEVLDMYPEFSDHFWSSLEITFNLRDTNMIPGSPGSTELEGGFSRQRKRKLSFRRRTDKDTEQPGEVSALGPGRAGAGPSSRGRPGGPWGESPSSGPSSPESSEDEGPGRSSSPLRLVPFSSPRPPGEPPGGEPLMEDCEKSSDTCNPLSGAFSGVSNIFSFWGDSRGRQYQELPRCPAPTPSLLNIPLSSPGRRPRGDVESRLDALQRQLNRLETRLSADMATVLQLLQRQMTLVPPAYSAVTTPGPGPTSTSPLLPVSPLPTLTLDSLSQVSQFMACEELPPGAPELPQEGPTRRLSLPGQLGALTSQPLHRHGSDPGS
row,Compound,"hERG current change (%, negative = inhibition) at 1uM [%]"
1,O=C(CSc1nnc(-c2cccs2)n1-c1ccccc1)NCc1ccco1,-65.9
2,CCOc1ccc(CN2CCN(C3CCC3)CC2CCO)cc1 (stereo not drawn),3.11
3,COc1ccccc1/C=C/CN1CCC(Oc2cc(C(=O)NC3CC3)ccc2OC)CC1,-78.3
4,CS(=O)(=O)c1ccccc1C(=O)N(CCc1ccccc1)Cc1ccccc1,9.2
5,CCCN(CCC)CCCNC(=O)c1cn(-c2ccc(OC)cc2)c(=O)c2ccccc12,1.46
6,CCOC(=O)C1(Cc2cccc(OC)c2)CCN(Cc2cccc(O)c2)CC1,-9.46
7,COc1ccc(-n2ccnc(SCC(=O)NC3CCCC3)c2=O)cc1,-4.46
8,COc1ccc(-c2nc(NCCCN(C)C)c3ccccc3n2)cc1.Cl,3.72
9,O=c1[nH]ncn1-c1ccccc1C(F)(F)F,10.3
10,[Cl-].[NH3+]CCCn1c(C(=O)c2ccc(Cl)cc2)c2ccc(C(F)(F)F)cc2[n+]1[O-],-80.9
11,CCOC(=O)c1c(NC(=O)Cc2ccccc2)sc2c1CCN(CC)C2.Cl,-18.3
12,CCOC(=O)c1cc2[nH]c3ccccc3c2[n+](-c2ccc([N+](=O)[O-])cc2)c1C.[Cl-],-70.6
13,O=C(NO)c1ccc(C(=O)N(C2CCCCC2)C2CCCCC2)cc1,3.06
14,COc1ccc2[nH]c(=O)c(CN(Cc3cccnc3)S(=O)(=O)c3ccccc3F)cc2c1,7.89
15,COC(=O)C1=CN(Cc2ccc(OC)c(OC)c2)C=C(C(=O)OC)C1c1ccc(F)cc1,4.21
16,CN1CCN(c2ccc(NC(=O)c3cc4ccccc4o3)cc2)CC1,-14.8
17,CN1CCN(S(=O)(=O)c2cccc(C(=O)Oc3cccc(C#N)c3)c2)CC1,11.8
18,O=C(c1nc2ccccn2c1CN1CCCC(OCc2ccccc2)C1)N1CCCC1 (stereo not drawn),-25.7
19,Cc1cc(C)n2nc(C(=O)N3CCN(c4ccc([N+](=O)[O-])cc4)CC3)nc2n1,-77.6
20,CC(C)N1CCc2c(sc(NC(=O)CCS(=O)(=O)c3ccccc3)c2C(N)=O)C1.Cl,-2.04
21,O=C(NCC(=O)N1CCCCCC1)c1ccc(OC(F)F)cc1,10.4

row,Compound,"hERG current change (%, negative = inhibition) at 1uM [%]"
1,CCc1ccc(CN2CCC(n3nccc3NC(=O)c3ccccc3C)CC2)cc1,-85.1
2,O=C(CSc1nc2ccccc2c(=O)n1CCCN1CCOCC1)N1CCN(c2ccccc2)CC1,-6.61
3,O=C(CCN1CCN(c2ccc(Cl)cc2)CC1)Nc1ccccc1F,5.25
4,O=C(NCc1ccccc1)/C(=C/c1ccc([N+](=O)[O-])cc1)NC(=O)c1ccco1,-31
5,CCC(C)N=C1Sc2nc3ccc(C)cc3cc2CN1CCOC (stereo not drawn),-60.4
6,c1ccc2c(NC3CCCC3)nnc(NC3CCCC3)c2c1,-70.4
7,CN(c1ccccc1)c1nc(N)c([N+](=O)[O-])c(N2CCCCC2)n1,7.57
8,COc1ccc(Nc2nc(N)nc(CN3CCN(c4ccccn4)CC3)n2)cc1,-37.1
9,COC(=O)[C@]1(C)N[C@H](c2ccc(-c3ccccc3)cc2)[C@@H]2C(=O)N(C)C(=O)[C@@H]21.O=C(O)C(F)(F)F,15.8
10,CCn1c(CNC(=O)c2ccc(OC)c(OC)c2)nnc1SCC(=O)Nc1ccc(OC)cc1,6.99
11,CCN(CC)CCn1c(NS(=O)(=O)c2ccc(C)cc2)nc2ccccc21,-17.8
12,CCN(CC)CCCN(C(=O)c1cccs1)c1nc(-c2ccc(OC)cc2)cs1,-71.8
13,C=CCn1c(=N)c(C(=O)NCCCOC)cc2c(=O)n3cc(C)ccc3nc21,-41.9
14,COc1ccc(C(=O)N2CCN(CCCc3ccccc3)CC2)cc1OC.O=C(O)C(=O)O,-61.8
15,CS(=O)(=O)N(CC(=O)Nc1cccc(F)c1)Cc1ccccc1,20.1
16,COc1cccc(CN2CC(C(=O)N3CCN(c4ccc(Cl)cc4)CC3)CCC2=O)c1 (stereo not drawn),-53.3
17,Cc1sc2nc(NCCO)[nH]c(=O)c2c1C,14.6
18,CCn1nc(C)c(/C=N/NC(=O)CSc2ccccn2)c1C,10.3
19,COc1cc(Cl)c(CN2CCCC(CO)(Cc3ccccc3)C2)cc1OC (stereo not drawn),-2.72
20,Cc1cc2oc3c(c(=O)c2cc1C)C(c1ccc(C(C)C)cc1)N(CCCN1CCOCC1)C3=O (stereo not drawn),13
21,CC(NC(=O)c1ccc(S(=O)(=O)N(C)C)cc1)c1ccc(-n2ccnc2)cc1 (stereo not drawn),-40.5

row,Compound,"hERG current change (%, negative = inhibition) at 1uM [%]"
1,O=C(CSc1ccc(-c2cccnc2)nn1)N1CCCCC1,14.1
2,CC(C)CN1CCC(=O)N([C@H](COc2ccccc2)c2ccccc2)CC1,-64.3
3,CCn1c(N)[n+](CC(=O)Nc2ccc(SC(F)F)cc2)c2ccccc21.[Cl-],-63.1
4,COc1ccccc1S(=O)(=O)Cc1ccc(C(=O)NCCN2CCCC2)o1,14.2
5,Cc1ccc(CNS(=O)(=O)/C=C/c2ccc3c(c2)OCO3)cc1,-0.964
6,OCCC1CN(Cc2cnc(-c3ccc(Cl)cc3)nc2)CCN1C1CCCCC1 (stereo not drawn),-31.1
7,Cl.c1coc(CNc2nc(N3CCCCC3)nc3ccccc23)c1,-80.8
8,COc1ccc(OC(=O)NCCc2ccccc2)cc1,12.2
9,COc1ccc(OC)c(NC(=O)C2CCCN(S(=O)(=O)c3ccc(-n4cnnn4)cc3)C2)c1 (stereo not drawn),5.12
10,O=C(c1cccs1)N1CCCC(N2CCN(c3cccc(C(F)(F)F)c3)CC2)C1 (stereo not drawn),-8.83
11,CCc1[nH]nc2c1C1(C(=O)N(Cc3ccccc3)c3ccccc31)C(C#N)=C(N)O2 (stereo not drawn),15.5
12,COc1ccc(-c2[nH]ncc2CN(C)C(C)c2ccncn2)c(F)c1 (stereo not drawn),1.94
13,O=C(CN1CCCC1)NN=C(c1ccccc1)c1ccccc1,-49
14,COC(=O)c1cc2ccsc2n1Cc1ccccc1F,-2.01
15,O=C(Nc1ccnn1C1CCN(C/C=C/c2ccccc2)CC1)C1CCCC1,-78.4
16,CCn1c(/C=C/Nc2ccccc2)[n+](CC)c2ccc(C(=O)OCC(F)(F)F)cc21.[I-],-90.5
17,COCCNC(=O)c1ccccc1NC(=O)c1ccc(OC)c(OC)c1,4.05
18,Nc1nc(CN2CCN(c3ccccn3)CC2)nc(Nc2ccc(F)cc2)n1,-49
19,COC(=O)c1cccc(OCC(O)Cn2ccnc2)c1 (stereo not drawn),0.869
20,CN(CC(=O)Nc1ccccc1C(F)(F)F)C(=O)COc1ncnc2sccc12,6.31
21,Cc1ccc(NC(=O)CSc2ccccc2NC(=O)c2cccc(Cl)c2)cc1Cl,0.293

row,Compound,"hERG current change (%, negative = inhibition) at 1uM [%]"
1,COc1ccccc1C(=O)Nn1c(C2CCC2)nc2ccccc2c1=O,4.52
2,CCC1CCCCN1CCCNC(=O)c1ccc2c(c1)N(Cc1ccc(F)cc1)C(=O)c1ccccc1S2=O (stereo not drawn),-13.7
3,Cc1cc2nnn(-c3nnc(-c4ccccc4)c4ccccc34)c2cc1C,5.53
4,Cc1ccc2c(c1)N(CC(=O)Nc1ccccc1F)C(=O)CO2,17.1
5,CC(=O)Nc1ccc(NC(=O)C(C)OC(=O)CNC(=O)c2cccs2)cc1 (stereo not drawn),12.5
6,O=C(CCCN1C(=O)/C(=C/c2ccc3c(c2)OCO3)SC1=S)Nc1cccc(C(=O)O)c1,9.71
7,CC(C)(C)c1nc(NCC2CCCO2)c2nnn(Cc3ccccc3)c2n1 (stereo not drawn),13.9
8,CC(C)(C)S(=O)(=O)c1cnc2c(-c3ccsc3)cnn2c1N,15.9
9,CC(C)c1ccc2c(c1)c(SC(C)(C)C)c(CC(C)(C)C(=O)O)n2Cc1ccc(Cl)cc1,5.14
10,Cc1cccn2c(=O)nc(SCC(=O)NCc3ccco3)nc12,4.54
11,COc1ccc(C(=O)N2CCCC(Nc3ccc(C)c(C)c3)C2)cc1 (stereo not drawn),-0.108
12,CCOC(=O)c1nnn(-c2nonc2N)c1-c1ccc(F)cc1,13.5
13,C/C(=N\NC(=O)c1cccc(F)c1)c1ccc(NC(=O)Cc2ccccc2)cc1,12.8
14,CC(=O)c1ccc(NC(=S)Nc2cccc(S(=O)(=O)Nc3c(C)n(C)n(-c4ccccc4)c3=O)c2)cc1,11.4
15,N=c1c(C(=O)NC2CCCC2)cc2c(=O)n3ccccc3nc2n1C1CCCC1,-89.1
16,CC1CC(=O)Nc2ccccc2N1C(=O)Nc1ccc(F)cc1 (stereo not drawn),9.77
17,CN(C)CCCN(C(=O)C1COc2ccccc2O1)c1nc2cc3c(cc2s1)OCO3.Cl (stereo not drawn),-21.3
18,O=C1C=C(c2ccc(-c3ccccc3)cc2)C[C@@H](c2ccc(Cl)cc2)C1,15.9
19,COc1cc(NC(=O)C(C)Oc2ccccc2)c(C(=O)O)cc1OC (stereo not drawn),9.7
20,CCCC(c1nnnn1C(C)(C)CC)N1CCN(C2CCCC2)CC1.Cl (stereo not drawn),-17.8
21,COc1ccc(C2c3c(ccc4ccccc34)Oc3ncn4nc(Cc5ccc(OC)c(OC)c5)nc4c32)cc1 (stereo not drawn),2.05
